Experimental data reported in PubChem BioAssay (NCI).
Where “and” joins values, the source holds several entries; their conditions need not be identical. Equal entries are not always repeated. About 83,000 compounds went through this panel and 20% of them were active in at least one assay; those are over-represented in the sample as a whole.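 Values shown are percent growth following 48 h exposure of cells in 96-well plates to a single concentration of compound; below 10 was considered active.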 A number with no mark means an inactive call.

What follows are compounds tested on SW-620 colon (assay: NCI-60 one-dose screen, 48 h (100 = growth as untreated, 0 = no growth, -100 = all killed)). Settings: 10 µM.
Experimental: Growth inhibition of the SW-620 human tumor cell line is measured as a screen for anti-cancer activity. Cells are grown in 96 well plates and exposed to the test compound for 48 hours. Compounds are tested at a single concentration, which is 10^-5 M for most compounds. The reported endpoint is percent growth (GI% or GIPRCNT), where numbers from 0 - 100% represent growth inhibition, and numbers from -100% - 0 represent cell death. For example, a value of 40 represents 60% growth inhibition. A value of 0 means no net growth occurred over the course of the experiment. A value of -40 indicates 40% of cells at the beginning of the experiment died by the end of the experiment. A value of -100 means all cells are dead at the end of the experiment.
NCI-60 Human Tumor Cell Lines Screen was performed using the standard one-dose NCI protocol, which is described in more detail at https://dtp.cancer.gov/discovery_development/nci-60/default.htm.
Compounds with GIPRCNT values below 10 were considered active. Activity score was based on GIPRCNT using the following formula: […]
Score is 0 for GIPRCNT values of 100 or above, 50 for GIPRCNT values of 0, and 100 for GIPRCNT values of -100.

| SMILES | growth [%] |
| --- | --- |
| CS/C(=C\c1ccc(C(=O)c2ccc(C)cc2)n1C)S(C)=O (stereo not given) | 101 |
| O=c1ccn2c(n1)OC1CC2OC1COC(c1ccccc1)(c1ccccc1)c1ccccc1 (stereo not given) | 108 |

Same assay, conditions: 10 µM unless noted

| SMILES | growth |
| --- | --- |
| CC(C)(C)C1CCC(=NO)CC1 (stereo not given) | 106% |
| COC(=O)c1nc(N)nc(C(=O)OC)c1C(=O)c1ccc(F)cc1 | 110% |
| NCCSSC/C=C\CSSCCN | 102% |
| CNc1ccc(Cl)cc1S(=O)(=O)c1ccccc1[N+](=O)[O-] | 108% and 105% |
| CCc1ccc(OC(=O)CCl)cc1 | 109% |
| ON=C(C1CCCCC1)C1CCCCC1 | 102% |
| CC(O)CCNC(c1ccccc1)C(O)c1ccccc1 (stereo not given) | 110% |
| CCOC(=O)NC(N)=O | 107% and 111% |
| Cc1nc(Nc2ccc(Cl)cc2)c2cnn(-c3ccccc3)c2n1 | 98.4% |
| N#Cc1c[nH]n2ccnc12 | 119% |
| CCOC(C)=N | 107% |
| COc1ccc(CCn2cnn3c(=O)c4ccccc4nc3c2=O)cc1OC | 101% and 112% |
| O=C1c2ccccc2C(c2ccccc2)C1c1ccccc1 (stereo not given) | 90.1% |
| O=[N+]([O-])c1ccc(NC(c2ccccc2)c2ccc3cccnc3c2O)cc1 (stereo not given) | 23.9% |
| CS(=O)(=O)OCC1NC(=O)C(COS(C)(=O)=O)NC1=O (stereo not given) | 106% and 104% |
| CCCC(=O)Oc1ccc2ccccc2c1 | 92.1% |
| CC(C)=NOC(C)C(=O)O (stereo not given) | 103% |
| CCCCNC(=O)c1ccccc1C | 104% |

| SMILES | growth |
| --- | --- |
| CCOC(=O)c1ccc(C(=N)N)cc1 | 102% |
| Cc1cccc(Cl)c1N | 96.9% |
| C(=N\OCCc1ccccc1)/c1ccccn1 | 110% and 111% |
| CC1(C)OC(=O)C(=Cc2ccc(C#N)cc2)C(=O)O1 | 100% and 104% |
| CCNC1=CC(=O)c2ncccc2C1=O | 13.8% |
| CCOC(=N)c1ccc(C(=N)OCC)cc1 | 119% |
| COC(=O)C(Cc1cn(C(C)=O)c2ccccc12)P(=O)(OC)OC (stereo not given) | 99.5% |
| Cc1cnc(N)s1 | 103% |
| COC(=O)c1nc(=S)[nH]c(C(=O)OC)c1C(=O)c1ccccc1 | 108% |
| CCOC(=O)c1ccncc1 | 104% |
| CCCCCCCCCCCCCCCCC(=O)O | 105% |
| CCOC(=O)c1csc(N)n1 | 104% and 103% |
| O=C(O)c1cc(=O)[nH]c(=O)[nH]1 | 111% and 103% |
| CCCCOC1NC(=O)NC(=O)C1(F)C(=O)OCC (stereo not given) | 94.6% and 76.7% |
| CC(C)(C)OC(=O)CC1(O)CCCCC1 | 103% |
| CN(C)C(=S)N(C)C | 107% |
| O=C(N=C1C(=O)C2(CCCCC2)C2(N=C(c3ccccc3)OC2=O)C12CCCCC2)c1ccccc1 (stereo not given) | 71.5% |
| C=CCN1C(=O)c2ccccc2C1=O | 98.5% |

Same assay, conditions: 100 µM

| SMILES | growth [%] |
| --- | --- |
| CS/C(=C\c1ccc(C(=O)c2ccc(C)cc2)n1C)S(C)=O (stereo not given) | 97.4 |
| O=c1ccn2c(n1)OC1CC2OC1COC(c1ccccc1)(c1ccccc1)c1ccccc1 (stereo not given) | 90.4 |
